Screening data deposited in PubChem BioAssay by several laboratories.
A selection: hits, their analogues and other compounds. The true share with any hit is near 4.3%.
SMARCA2 activ = increases SMARCA2 function in MMTV reporter cells. activation, % at 9.1 µM. 370,000 tested, 1% active. AID 652017. MG213 cells, MMTV-luciferase reporter, dexamethasone, overnight; in the data active = activation above about 7.8%;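 note: 0% = vehicle wells and 100% = reference activator wells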
HSF1 inhib = HSF1 inhibition; activity change, negative = inhibition, % at 7.5 µM (by protocol); 300,000 tested, 0.77% active; NIH3T3-HGL HSE-luciferase, MG132-induced, luminescence 8 h; stronger effect = lower value; AID 2098;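 active = more than half of replicate wells show activity change below -50%, luminescence cut by over half; inconclusive = some wells, but at most half, below -50%; inactive = no replicate well below -50%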;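 note: luciferase reports HSF-1 transcriptional activity via heat shock element; 0% = median of DMSO wells and -100% = zero luminescence signal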
Wnt bcat act = Wnt/beta-catenin pathway activation; 300,000 tested, 1.2% active; AID 743398; Wnt/beta-catenin reporter cell assay, activator, plate reader; activation, % at 9.35 µM; in the data active = activation above about 30%, passing the limit was not always enough; inconclusive = no clear call, values can overlap the other calls;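 note: 0% = neutral control wells and 100% = positive control wells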
esBAF inh = SWI/SNF esBAF complex inhibition | mouse ES cells, Bmi1-luciferase knock-in reporter, 24 h; 100% = twice the neutral-well signal | AID 602393 | reporter increase, % at 12.5 µM | 350,000 tested, 2% active; in the data active = activation above about 40%; inconclusive = no clear call, values can overlap the other calls;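 note: 0% = median of the plate's neutral control wells and 100% = double that signal; a rise in the Bmi1 reporter signal indicates esBAF inhibition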
MITF TRPM1 HTS = MITF TRPM1 promoter activation in melanoma cells; 300,000 tested, 0.75% active; activation, % at 12.5 µM; SK-MEL-5 TRPM1-promoter luciferase, 24 h; % of positive control, neutral wells = 0;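 active = mean activation of at least 80% with every replicate also reaching 80%; inconclusive = mean reaches 80% but some replicate falls short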;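 note: 0% = neutral control wells and 100% = parthenolide positive control wells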
HSF-1 act = increases HSF-1 driven luciferase reporter signal. NIH3T3-HGL HSF-1 luciferase reporter, MG132, 8 h; 100% = twice DMSO control signal. activation, % at 9 µM. 300,000 tested, 1.7% active. AID 504408;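 active = mean replicate activation of at least 50% with a set share of replicates each reaching 50%; inconclusive = only one of those two conditions met; inactive = mean below 50% and too few replicates reaching it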;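 note: 0% = median of the neutral control wells and 100% = twice that signal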
SMARCA2 act conf = confirmation of SMARCA2 (BRM) function activators; 3,500 tested, 30% active; activation, % at 9.1 µM; shares compounds with SMARCA2 activ; MG213 cells, MMTV-luciferase with dexamethasone, luminescence, overnight; MG213 cells expressing E1A, Rb sequestered; DMSO wells 0%, reference activator 100%;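 active = activation above its plate's cutoff, the mean activation of tested wells plus 3 SD, cut at about 7.9% in these data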
GAL4-VP16 Luc = activates GAL4-VP16 luciferase, flagging SMARCA2 activator hits; shares compounds with SMARCA2 activ; HEK293 GAL4-VP16 pG5luc reporter, luciferase luminescence; scaled: DMSO wells 0%, SAHA wells 100%; activation, % at 9.1 µM; 3,500 tested, 41% active;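 active = activation above the solvent-only control well mean plus 3 SD, averaged across control plates, cut at about 5.2% in these data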
The depositor's hits bear a star.

Screening CC(=O)Oc1ccc(C(=O)O)cc1OC(C)=O returned SMARCA2 activ -2, HSF1 inhib -8, Wnt bcat act -2, esBAF inh 9, MITF TRPM1 HTS -12 and HSF-1 act -26.
Screening O=C(Nc1ccc(NC(=O)c2ccco2)nc1)c1cccnc1 returned SMARCA2 activ 8.7*, HSF1 inhib 12, Wnt bcat act 25, MITF TRPM1 HTS 24, HSF-1 act 27, SMARCA2 act conf 9.1* and GAL4-VP16 Luc 12*.
Screening CC(C)(C(=O)c1ccccc1)/[N+]([O-])=C/c1ccc(F)cc1 returned SMARCA2 activ 9.8*, HSF1 inhib -1, esBAF inh 8, MITF TRPM1 HTS -2, HSF-1 act -3, SMARCA2 act conf -1 and GAL4-VP16 Luc -1.
Screening C[C@H]1CCCCO[C@H](CN(C)S(=O)(=O)c2ccccc2)[C@@H](C)CN([C@@H](C)CO)C(=O)c2cc(NC(=O)CCCN(C)C)ccc2O1 returned esBAF inh 5.
Screening CNC[C@@H]1Oc2ccc(NC(=O)CCN3CCOCC3)cc2C(=O)N([C@@H](C)CO)C[C@H]1C returned esBAF inh -3.
O=C(NC(=S)Nc1ccc2c(c1)OCCO2)c1ccco1 was read as SMARCA2 activ 7, HSF1 inhib 17, Wnt bcat act inconclusive, esBAF inh 18, MITF TRPM1 HTS inconclusive and HSF-1 act 33.
Screening Cc1ccc(O)c(NC(=O)CN(C)S(=O)(=O)c2ccc(Cl)cc2)c1 returned SMARCA2 activ 11*, HSF1 inhib 40, Wnt bcat act -1, esBAF inh 4, MITF TRPM1 HTS -5, HSF-1 act 42, SMARCA2 act conf 1 and GAL4-VP16 Luc 1.
For Cc1nn2c(-c3ccncc3)ccnc2c1Cl the results were SMARCA2 activ 3, HSF1 inhib 0, Wnt bcat act 6, esBAF inh 0, MITF TRPM1 HTS 0 and HSF-1 act -11.
CC1CN(S(=O)(=O)c2cccc(C(=O)NN3CCN(C)CC3)c2)CC(C)O1 (stereo unspecified) was read as SMARCA2 activ 9.1*, HSF1 inhib -7, Wnt bcat act -1, esBAF inh -5, MITF TRPM1 HTS 15, HSF-1 act -7, SMARCA2 act conf 1 and GAL4-VP16 Luc 1.
`O=C(NCCN1CCOCC1)c1cc2ccccc2oc1=O` gave SMARCA2 activ 1, HSF1 inhib 8, Wnt bcat act 2, esBAF inh 2, MITF TRPM1 HTS 12 and HSF-1 act -11.
C[C@@H]1CN([C@@H](C)CO)C(=O)c2cccc(NS(C)(=O)=O)c2O[C@@H]1CN(C)Cc1ccccc1 was read as esBAF inh -1.
COc1ccccc1C(=O)/C=C/c1ccc(N2CCCCC2)c([N+](=O)[O-])c1 was read as SMARCA2 activ -2, HSF1 inhib 3, Wnt bcat act -1, esBAF inh 19, MITF TRPM1 HTS -7 and HSF-1 act 10.
Screening CC1CCCCN1C(=O)c1cc(-c2ccc3c(c2)OCO3)on1 (stereo unspecified) returned SMARCA2 activ 9.2*, HSF1 inhib 6, Wnt bcat act 36*, esBAF inh 31, MITF TRPM1 HTS 139*, HSF-1 act -1, SMARCA2 act conf 6 and GAL4-VP16 Luc 12*.
`Cc1cc(Br)ccc1OCC(=O)NNC(=O)Cc1ccccc1` gave SMARCA2 activ 8.9*, HSF1 inhib 5, Wnt bcat act -2, esBAF inh -9, MITF TRPM1 HTS -18, HSF-1 act 34, SMARCA2 act conf -1 and GAL4-VP16 Luc 1.
COc1cccc(C(=O)Nc2ccc3[nH]ncc3c2)c1 was read as SMARCA2 activ 9.4*, HSF1 inhib 5, Wnt bcat act 8, esBAF inh 0, MITF TRPM1 HTS 41, HSF-1 act 24, SMARCA2 act conf 8.9* and GAL4-VP16 Luc 15*.
Fc1cc(F)c2nc(N3CCCC3)sc2c1 was read as SMARCA2 activ 8.4*, HSF1 inhib -4, Wnt bcat act 19, MITF TRPM1 HTS 60, HSF-1 act 28, SMARCA2 act conf 4 and GAL4-VP16 Luc 5.
